From the supplement of paper PMC8728848
This excerpt belongs to a sample that is enriched for the strongest signals.

Assays:
Experiment in all cases: glycan array binding signal (z-score within array); higher = stronger binding
Details in all cases: glycan notation: IUPAC condensed, linker removed
Fuc(a1-2)Gal = target: Fuc(a1-2)Gal
Summary of the method: (§1)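 Negative Z-scores can be read as non-binding. The Z-score is calculated within each array and then averaged across arrays of one protein sequence at different concentrations or buffers and across linkers. Arrays, 3228 in all, were curated from the Consortium for Functional Glycomics database and kept only where the protein sequence was available.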

[1] = target: Fuc(a1-2)Gal(b1-3)GlcNAc(b1-2)Man(a1-3)[Fuc(a1-2)Gal(b1-3)GlcNAc(b1-2)Man(a1-6)]Man(b1-4)GlcNAc(b1-4)GlcNAc
Summary of the method: as §1

[2] = target: Fuc(a1-2)Gal(b1-3)[Fuc(a1-4)]GlcNAc(b1-2)Man(a1-3)[Fuc(a1-2)Gal(b1-3)[Fuc(a1-4)]GlcNAc(b1-2)Man(a1-6)]Man(b1-4)GlcNAc(b1-4)[Fuc(a1-6)]GlcNAc(b1-4)[Fuc(a1-6)]GlcNAc
Summary of the method: as §1

[3] = target: Fuc(a1-2)Gal(b1-4)[Fuc(a1-3)]GlcNAc(b1-2)[Fuc(a1-2)Gal(b1-4)[Fuc(a1-3)]GlcNAc(b1-4)]Man(a1-3)[Fuc(a1-2)Gal(b1-4)[Fuc(a1-3)]GlcNAc(b1-2)Man(a1-6)]Man(b1-4)GlcNAc(b1-4)GlcNAc
Summary of the method: as §1

[4] = target: Fuc(a1-2)Gal(b1-4)[Fuc(a1-3)]GlcNAc(b1-3)Gal(b1-4)[Fuc(a1-3)]GlcNAc(b1-3)Gal(b1-4)[Fuc(a1-3)]GlcNAc
Summary of the method: as §1

Fuc(a1-2)Gal6S(b1-4)Glc = target: Fuc(a1-2)Gal6S(b1-4)Glc
Summary of the method: as §1

[5] = target: Fuc(a1-2)[Gal(a1-3)]Gal(b1-3)GlcNAc(b1-2)Man(a1-3)[Fuc(a1-2)[Gal(a1-3)]Gal(b1-3)GlcNAc(b1-2)Man(a1-6)]Man(b1-4)GlcNAc(b1-4)[Fuc(a1-6)]GlcNAc
Summary of the method: as §1

[6] = target: Fuc(a1-2)[Gal(a1-3)]Gal(b1-4)GlcNAc
Summary of the method: as §1

[7] = target: Fuc(a1-2)[Gal(a1-3)]Gal(b1-4)GlcNAc(b1-2)Man
Summary of the method: as §1

[8] = target: Fuc(a1-2)[GalNAc(a1-3)]Gal(b1-4)GlcNAc(b1-2)Man
Summary of the method: as §1

[9] = target: Fuc(a1-2)[GalNAc(a1-3)]Gal(b1-4)GlcNAc(b1-3)GalNAc
Summary of the method: as §1

[10] = target: Fuc(a1-3)[Gal(b1-4)]GlcNAc(b1-6)[Gal(b1-3)GlcNAc(b1-3)]Gal(b1-4)Glc
Summary of the method: as §1

[11] = target: Fuc(a1-3)[Gal3S(b1-4)]GlcNAc
Summary of the method: as §1

Gal(a1-4)Gal(b1-4)Glc = target: Gal(a1-4)Gal(b1-4)Glc
Summary of the method: as §1

Gal(b1-3)GlcNAc = target: Gal(b1-3)GlcNAc
Summary of the method: as §1

[12] = target: Gal(b1-3)GlcNAc(a1-6)Gal(b1-4)GlcNAc
Summary of the method: as §1

[13] = target: Gal(b1-3)GlcNAc(b1-2)Man(a1-3)[Gal(b1-3)GlcNAc(b1-2)Man(a1-6)]Man(b1-4)GlcNAc(b1-4)GlcNAc
Summary of the method: as §1

[14] = target: Gal(b1-3)GlcNAc(b1-2)Man(a1-3)[Gal(b1-3)GlcNAc(b1-2)Man(a1-6)]Man(b1-4)GlcNAc(b1-4)[Fuc(a1-6)]GlcNAc
Summary of the method: as §1

[15] = target: Gal(b1-3)GlcNAc(b1-3)Gal(b1-3)GlcNAc
Summary of the method: as §1

[16] = target: Gal(b1-3)GlcNAc(b1-3)Gal(b1-4)GlcNAc
Summary of the method: as §1

[17] = target: Gal(b1-3)GlcNAc(b1-3)Gal(b1-4)GlcNAc(b1-2)[Gal(b1-3)GlcNAc(b1-3)Gal(b1-4)GlcNAc(b1-6)]Man(a1-6)[Gal(b1-3)GlcNAc(b1-3)Gal(b1-4)GlcNAc(b1-2)Man(a1-3)]Man(b1-4)GlcNAc(b1-4)[Fuc(a1-6)]GlcNAc
Summary of the method: as §1

[18] = target: Gal(b1-3)GlcNAc(b1-3)Gal(b1-4)GlcNAc(b1-3)Gal(b1-4)GlcNAc(b1-2)[Gal(b1-3)GlcNAc(b1-3)Gal(b1-4)GlcNAc(b1-3)Gal(b1-4)GlcNAc(b1-6)]Man(a1-6)[Gal(b1-3)GlcNAc(b1-3)Gal(b1-4)GlcNAc(b1-3)Gal(b1-4)GlcNAc(b1-2)Man(a1-3)]Man(b1-4)GlcNAc(b1-4)[Fuc(a1-6)]GlcNAc
Summary of the method: as §1

[19] = target: Gal(b1-3)[Fuc(a1-4)]GlcNAc(b1-3)Gal(b1-4)[Fuc(a1-3)]GlcNAc
Summary of the method: as §1

[20] = target: Gal(b1-3)[Neu5Ac(b2-6)]GalNAc
Summary of the method: as §1

[21] = target: Gal(b1-4)GlcNAc(b1-3)Gal(b1-4)GlcNAc
Summary of the method: as §1

[22] = target: Gal(b1-4)GlcNAc(b1-3)Gal(b1-4)GlcNAc(b1-2)Man(a1-3)[Gal(b1-4)GlcNAc(b1-3)Gal(b1-4)GlcNAc(b1-2)Man(a1-6)]Man(b1-4)GlcNAc(b1-4)[Fuc(a1-6)]GlcNAc
Summary of the method: as §1

[23] = target: Gal(b1-4)GlcNAc(b1-3)Gal(b1-4)GlcNAc(b1-3)Gal(b1-4)GlcNAc(b1-3)Gal(b1-4)GlcNAc(b1-2)Man(a1-3)[Gal(b1-4)GlcNAc(b1-3)Gal(b1-4)GlcNAc(b1-3)Gal(b1-4)GlcNAc(b1-3)Gal(b1-4)GlcNAc(b1-2)Man(a1-6)]Man(b1-4)GlcNAc(b1-4)GlcNAc
Summary of the method: as §1

[24] = target: Gal(b1-4)GlcNAc(b1-3)Gal(b1-4)GlcNAc(b1-3)Gal(b1-4)GlcNAc(b1-3)Gal(b1-4)GlcNAc(b1-2)Man(a1-3)[Gal(b1-4)GlcNAc(b1-3)Gal(b1-4)GlcNAc(b1-3)Gal(b1-4)GlcNAc(b1-3)Gal(b1-4)GlcNAc(b1-2)Man(a1-6)]Man(b1-4)GlcNAc(b1-4)[Fuc(a1-6)]GlcNAc
Summary of the method: as §1

[25] = target: Gal(b1-4)GlcNAc(b1-3)Gal(b1-4)GlcNAc(b1-3)Gal(b1-4)GlcNAc(b1-3)Gal(b1-4)GlcNAc(b1-2)[Gal(b1-4)GlcNAc(b1-3)Gal(b1-4)GlcNAc(b1-3)Gal(b1-4)GlcNAc(b1-3)Gal(b1-4)GlcNAc(b1-6)]Man(a1-6)[Gal(b1-4)GlcNAc(b1-3)Gal(b1-4)GlcNAc(b1-3)Gal(b1-4)GlcNAc(b1-3)Gal(b1-4)GlcNAc(b1-2)Man(a1-3)]Man(b1-4)GlcNAc(b1-4)[Fuc(a1-6)]GlcNAc
Summary of the method: as §1

[26] = target: Gal(b1-4)GlcNAc(b1-3)Gal(b1-4)GlcNAc(b1-3)Gal(b1-4)GlcNAc(b1-3)Gal(b1-4)GlcNAc(b1-3)Gal(b1-4)GlcNAc(b1-2)[Gal(b1-4)GlcNAc(b1-3)Gal(b1-4)GlcNAc(b1-3)Gal(b1-4)GlcNAc(b1-3)Gal(b1-4)GlcNAc(b1-3)Gal(b1-4)GlcNAc(b1-6)]Man(a1-6)[Gal(b1-4)GlcNAc(b1-3)Gal(b1-4)GlcNAc(b1-3)Gal(b1-4)GlcNAc(b1-3)Gal(b1-4)GlcNAc(b1-3)Gal(b1-4)GlcNAc(b1-2)Man(a1-3)]Man(b1-4)GlcNAc(b1-4)[Fuc(a1-6)]GlcNAc
Summary of the method: as §1

B1: SGC, Q9M345 (protein)
chain: QNLNFTYNGFHPPLTDISLQGLATVTPNGLLKLTNTSVQKTGHAFCTERIRFKDSQNGNVSSFSTTFVFAIHSQIPTLSGHGIAFVVAPTLGLPFALPSQYIGLFNISNNGNDTNHIFAVEFDTIQSSEFGDPNDNHVGIDLNGLRSANYSTAGYRDDHDKFQNLSLISRKRIQVWIDYDNRSHRIDVTVAPFDSDKPRKPLVSYVRDLSSILLEDMYVGFSSATGSVLSEHFLVGWSFRLNGEAPMLSLSKLPKLPRFEPRRIS
- glycan array binding signal (z-score) (Fuc(a1-2)Gal): -0.354
- glycan array binding signal (z-score) [1]: 3.64
- glycan array binding signal (z-score) [2]: -0.292
- glycan array binding signal (z-score) [3]: -0.12
- glycan array binding signal (z-score) [4]: -0.332
- glycan array binding signal (z-score) (Fuc(a1-2)Gal6S(b1-4)Glc): -0.377
- glycan array binding signal (z-score) [5]: -0.4
- glycan array binding signal (z-score) [6]: -0.374
- glycan array binding signal (z-score) [7]: -0.352
- glycan array binding signal (z-score) [8]: -0.4
- glycan array binding signal (z-score) [9]: -0.344
- glycan array binding signal (z-score) [10]: -0.291
- glycan array binding signal (z-score) [11]: -0.299
- glycan array binding signal (z-score) (Gal(a1-4)Gal(b1-4)Glc): -0.292
- glycan array binding signal (z-score) (Gal(b1-3)GlcNAc): -0.208
- glycan array binding signal (z-score) [12]: 0.154
- glycan array binding signal (z-score) [13]: 3.77
- glycan array binding signal (z-score) [14]: 6.74
- glycan array binding signal (z-score) [15]: 0.723
- glycan array binding signal (z-score) [16]: -0.434
- glycan array binding signal (z-score) [17]: 5.28
- glycan array binding signal (z-score) [18]: 4.72
- glycan array binding signal (z-score) [19]: -0.357
- glycan array binding signal (z-score) [20]: -0.305
- glycan array binding signal (z-score) [21]: -0.296
- glycan array binding signal (z-score) [22]: 4.81
- glycan array binding signal (z-score) [23]: 4.57
- glycan array binding signal (z-score) [24]: 5.27
- glycan array binding signal (z-score) [25]: 8.45
- glycan array binding signal (z-score) [26]: 5.39
